Measured values as given in PubChem BioAssay AID1159580 (chemical genetic matrix, 2015).
“And” between values parts separate entries of the source, which are not always exact repeats. Equal values may be shown once. Out of some 5,500 compounds screened, about 2,000 (36%) were called active. Inconclusive results (about 18%) are left out. No stated cut-off is given here; in the data, active means normalized growth mostly below about 0.91 (no sharp cut-off); inconclusive means no clear call, values can overlap the other calls; inactive means mostly above about 0.92. The list shows a part of the results.

Assay: chemical genetic growth profiling, strain panel (AID 1159580);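 further: tested at 20 µM; growth read once vehicle control cultures reached saturation at 30 °C; 1 = growth at the plate median or of vehicle wells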
Conditions: S. cerevisiae deletion strains, growth OD

Measured: normalized growth

CSc1nc(NC(C)C)nc(NC(C)C)n1
inactive: locus YAL013W, strain DEP1, stronger effect = lower value 1.01 | locus YAL021C, strain ccr4, stronger effect = lower value 0.969 | locus YAL026C, strain drs2, stronger effect = lower value 0.969 | locus YAL030W, strain snc1, stronger effect = lower value 0.98 | locus YBL061C, strain skt5, stronger effect = lower value 0.968 | locus YBR009C, strain hhf1, stronger effect = lower value 0.979 | locus YBR021W, strain FUR4, stronger effect = lower value 1.04 | locus YBR023C, strain chs3, stronger effect = lower value 0.957 | locus YBR171W, strain sec66, stronger effect = lower value 0.954 | locus YBR229C, strain ROT2, stronger effect = lower value 0.999 | locus YBR231C, strain swc5, stronger effect = lower value 0.961 | locus YBR279W, strain paf1, stronger effect = lower value 0.972 | locus YCL011C, strain gbp2, stronger effect = lower value 0.966 | locus YCL016C, strain dcc1, stronger effect = lower value 0.967 | locus YCL029C, strain bik1, stronger effect = lower value 1.01 | locus YCL061C, strain MRC1, stronger effect = lower value 0.979 | locus YCL069W, strain vba3, stronger effect = lower value 0.975 | locus YCR088W, strain abp1, stronger effect = lower value 0.986 | locus YDL005C, strain med2, stronger effect = lower value 0.981 | locus YDL035C, strain GPR1, stronger effect = lower value 1.02 | locus YDL040C, strain nat1, stronger effect = lower value 0.962 | locus YDL074C, strain BRE1, stronger effect = lower value 1.01 | locus YDL101C, strain DUN1, stronger effect = lower value 1.02 | locus YDL134C, strain PPH21, stronger effect = lower value 1 | locus YDL185W, strain tfp1, stronger effect = lower value 1.03 | locus YDL192W, strain arf1, stronger effect = lower value 1.01 | locus YDR001C, strain nth1, stronger effect = lower value 0.979 | locus YDR069C, strain doa4, stronger effect = lower value 0.977 | locus YDR101C, strain arx1, stronger effect = lower value 1.01 | locus YDR137W, strain rgp1, stronger effect = lower value 0.848 | locus YDR150W, strain NUM1, stronger effect = lower value 0.994 | locus YDR159W, strain sac3, stronger effect = lower value 0.967 | locus YDR162C, strain NBP2, stronger effect = lower value 1.02 | locus YDR195W, strain ref2 0.998 | locus YDR297W, strain sur2, stronger effect = lower value 0.975 | locus YDR318W, strain mcm21, stronger effect = lower value 1.03 | locus YDR334W, strain swr1, stronger effect = lower value 0.968 | locus YDR335W, strain msn5, stronger effect = lower value 0.969 | locus YDR388W, stronger effect = lower value 1.01 | locus YDR392W, strain spt3, stronger effect = lower value 0.958 | locus YDR502C, strain sam2, stronger effect = lower value 1.01 | locus YEL003W, strain gim4, stronger effect = lower value 0.972 | locus YEL037C, strain rad23, stronger effect = lower value 0.975 | locus YEL061C, strain CIN8 (second series), stronger effect = lower value 0.961 | locus YEL061C, strain CIN8, stronger effect = lower value 1 | locus YER015W, strain faa2, stronger effect = lower value 0.973 | locus YER016W, strain bim1, stronger effect = lower value 0.966 | locus YER110C, stronger effect = lower value 1 | locus YER111C, strain swi4, stronger effect = lower value 0.977 | locus YER155C, strain BEM2 (second series), stronger effect = lower value 0.952 | locus YER155C, strain BEM2, stronger effect = lower value 1.01 | locus YER167W, strain BCK2, stronger effect = lower value 0.995 | locus YFR010W, strain ubp6, stronger effect = lower value 0.978 | locus YGL078C, strain dbp3, stronger effect = lower value 1.01 | locus YGL086W, strain mad1, stronger effect = lower value 1.01 | locus YGL167C, strain pmr1, stronger effect = lower value 0.958 | locus YGL173C, strain kem1, stronger effect = lower value 0.964 | locus YGL227W, strain vid30, stronger effect = lower value 0.956 | locus YGL240W, strain doc1, stronger effect = lower value 0.95 | locus YGL248W, strain PDE1, stronger effect = lower value 1.01 | locus YGL253W, strain hxk2, stronger effect = lower value 0.973 | locus YGR078C, strain PAC10, stronger effect = lower value 1.01 | locus YGR135W, strain pre9, stronger effect = lower value 1.01 | locus YGR229C, strain SMI1, stronger effect = lower value 1.02 | locus YGR252W, strain gcn5, stronger effect = lower value 1.14 | locus YHR013C, strain ard1, stronger effect = lower value 0.944 | locus YHR027C, strain rpn1, stronger effect = lower value 0.972 | locus YHR030C, strain SLT2, stronger effect = lower value 1.02 and 1.03 | locus YHR079C, strain IRE1 (second series), stronger effect = lower value 1.01 | locus YHR079C, strain IRE1, stronger effect = lower value 1.03 | locus YHR094C, strain hxt1, stronger effect = lower value 1 | locus YHR129C, strain ARP1, stronger effect = lower value 1.01 | locus YHR142W, strain chs7, stronger effect = lower value 0.95 | locus YHR200W, strain rpn10, stronger effect = lower value 1.01 | locus YIL066C, strain RNR3, stronger effect = lower value 1.03 | locus YIL073C, strain SPO22, stronger effect = lower value 1.02 | locus YIL125W, strain kgd1, stronger effect = lower value 1.01 | locus YIR030C, strain dcg1, stronger effect = lower value 1.02 | locus YJL092W, strain hpr5, stronger effect = lower value 0.981 | locus YJL095W, strain BCK1 (second series), stronger effect = lower value 0.968 | locus YJL095W, strain BCK1, stronger effect = lower value 0.988 and 0.974 | locus YJL115W, strain asf1, stronger effect = lower value 0.978 | locus YJL129C, strain trk1, stronger effect = lower value 0.962 | locus YJL134W, strain LCB3, stronger effect = lower value 1.02 | locus YJL154C, strain vps35, stronger effect = lower value 0.977 | locus YJL164C, strain tpk1, stronger effect = lower value 0.969 | locus YJL166W, strain qcr8, stronger effect = lower value 0.978 | locus YJL168C, strain set2, stronger effect = lower value 1 | locus YJL187C, strain SWE1 (second series), stronger effect = lower value 1.01 | locus YJL187C, strain SWE1, stronger effect = lower value 0.973 | locus YJR043C, strain POL32, stronger effect = lower value 1.02 | locus YJR066W, strain TOR1, stronger effect = lower value 0.968
